# Experimental data published in PubChem BioAssay AID1159580 (chemical genetic matrix, 2015).
# In all, about 5,500 compounds went through this assay and about 2,000 (36%) were called active. Inconclusive results (about 18%) are left out. The list shows a part of the results. Unmarked numbers belong to inactive results. No stated cut-off is given here; in the data, active means normalized growth mostly below about 0.91 (no sharp cut-off); inconclusive means no clear call, values can overlap the other calls; inactive means mostly above about 0.92.
# Assay: chemical genetic growth profiling, strain panel (AID 1159580);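 further: tested at 20 µM; growth read once vehicle control cultures reached saturation at 30 °C; 1 = growth at the plate median or of vehicle wells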
# Settings: growth OD
structure (smiles),measurement,setting,value
O=c1oc2c(O)c(O)cc3c(=O)oc4c(O)c(O)cc1c4c23,normalized growth,"S. cerevisiae deletion strains, locus YJR075W, strain HOC1, stronger effect = lower value",0.684 (active)
same,normalized growth,"S. cerevisiae deletion strains, locus YKL009W, strain mrt4, stronger effect = lower value",0.978
same,normalized growth,"S. cerevisiae deletion strains, locus YKL068W, stronger effect = lower value",0.994
same,normalized growth,"S. cerevisiae deletion strains, locus YKL085W, strain MDH1 (second series), stronger effect = lower value",0.972
same,normalized growth,"S. cerevisiae deletion strains, locus YKL085W, strain MDH1, stronger effect = lower value",0.972
same,normalized growth,"S. cerevisiae deletion strains, locus YKL160W, strain elf1, stronger effect = lower value",0.82 (active)
same,normalized growth,"S. cerevisiae deletion strains, locus YKL190W, strain CNB1, stronger effect = lower value",0.712 (active)
same,normalized growth,"S. cerevisiae deletion strains, locus YKR001C, strain vps1, stronger effect = lower value",0.54 (active)
same,normalized growth,"S. cerevisiae deletion strains, locus YKR026C, strain gcn3, stronger effect = lower value",0.992
same,normalized growth,"S. cerevisiae deletion strains, locus YKR091W, strain srl3, stronger effect = lower value",0.924 (active)
same,normalized growth,"S. cerevisiae deletion strains, locus YLL001W, strain dnm1, stronger effect = lower value",0.747 (active)
same,normalized growth,"S. cerevisiae deletion strains, locus YLL026W, stronger effect = lower value",0.686 (active)
same,normalized growth,"S. cerevisiae deletion strains, locus YLL041C, strain sdh2, stronger effect = lower value",0.904 (active)
same,normalized growth,"S. cerevisiae deletion strains, locus YLR027C, strain aat2, stronger effect = lower value",0.772 (active)
same,normalized growth,"S. cerevisiae deletion strains, locus YLR039C, strain RIC1, stronger effect = lower value",0.407 (active)
same,normalized growth,"S. cerevisiae deletion strains, locus YLR058C, strain SHM2, stronger effect = lower value",0.578 (active)
same,normalized growth,"S. cerevisiae deletion strains, locus YLR102C, strain apc9, stronger effect = lower value",0.933
same,normalized growth,"S. cerevisiae deletion strains, locus YLR113W, strain HOG1, stronger effect = lower value",0.981
same,normalized growth,"S. cerevisiae deletion strains, locus YLR221C, strain rsa3, stronger effect = lower value",0.717 (active)
same,normalized growth,"S. cerevisiae deletion strains, locus YLR258W, strain gsy2, stronger effect = lower value",0.747 (active)
same,normalized growth,"S. cerevisiae deletion strains, locus YLR262C, strain YPT6 (second series), stronger effect = lower value",0.648 (active)
same,normalized growth,"S. cerevisiae deletion strains, locus YLR262C, strain YPT6, stronger effect = lower value",0.556 (active)
same,normalized growth,"S. cerevisiae deletion strains, locus YLR268W, strain sec22, stronger effect = lower value",0.356 (active)
same,normalized growth,"S. cerevisiae deletion strains, locus YLR320W, strain mms22, stronger effect = lower value",0.617 (active)
same,normalized growth,"S. cerevisiae deletion strains, locus YLR330W, strain CHS5, stronger effect = lower value",0.584 (active)
same,normalized growth,"S. cerevisiae deletion strains, locus YLR342W, strain FKS1 (second series), stronger effect = lower value",0.401 (active)
same,normalized growth,"S. cerevisiae deletion strains, locus YLR342W, strain FKS1, stronger effect = lower value",0.628 (active)
same,normalized growth,"S. cerevisiae deletion strains, locus YLR357W, strain rsc2, stronger effect = lower value",0.627 (active)
same,normalized growth,"S. cerevisiae deletion strains, locus YLR370C, strain arc18, stronger effect = lower value",0.422 (active)
same,normalized growth,"S. cerevisiae deletion strains, locus YLR371W, strain rom2, stronger effect = lower value",0.605 (active)
same,normalized growth,"S. cerevisiae deletion strains, locus YLR384C, strain iki3, stronger effect = lower value",0.724 (active)
same,normalized growth,"S. cerevisiae deletion strains, locus YLR418C, strain cdc73, stronger effect = lower value",0.366 (active)
same,normalized growth,"S. cerevisiae deletion strains, locus YML016C, strain PPZ1, stronger effect = lower value",0.626 (active)
same,normalized growth,"S. cerevisiae deletion strains, locus YML032C, strain rad52, stronger effect = lower value",0.66 (active)
same,normalized growth,"S. cerevisiae deletion strains, locus YML120C, strain ndi1, stronger effect = lower value",0.581 (active)
same,normalized growth,"S. cerevisiae deletion strains, locus YML124C, strain tub3, stronger effect = lower value",0.778 (active)
same,normalized growth,"S. cerevisiae deletion strains, locus YMR058W, strain fet3, stronger effect = lower value",0.848 (active)
same,normalized growth,"S. cerevisiae deletion strains, locus YMR078C, strain ctf18, stronger effect = lower value",0.875 (active)
same,normalized growth,"S. cerevisiae deletion strains, locus YMR125W, strain sto1, stronger effect = lower value",1
same,normalized growth,"S. cerevisiae deletion strains, locus YMR129W, stronger effect = lower value",0.886 (active)
same,normalized growth,"S. cerevisiae deletion strains, locus YMR205C, strain PFK2, stronger effect = lower value",0.685 (active)
same,normalized growth,"S. cerevisiae deletion strains, locus YMR223W, strain ubp8, stronger effect = lower value",0.612 (active)
same,normalized growth,"S. cerevisiae deletion strains, locus YMR231W, strain pep5, stronger effect = lower value",0.728 (active)
same,normalized growth,"S. cerevisiae deletion strains, locus YMR263W, strain SAP30, stronger effect = lower value",0.616 (active)
same,normalized growth,"S. cerevisiae deletion strains, locus YMR307W, strain GAS1, stronger effect = lower value",0.731
same,normalized growth,"S. cerevisiae deletion strains, locus YNL067W, strain RPL9B, stronger effect = lower value",0.572 (active)
same,normalized growth,"S. cerevisiae deletion strains, locus YNL071W, strain lat1, stronger effect = lower value",0.86 (active)
same,normalized growth,"S. cerevisiae deletion strains, locus YNL128W, strain TEP1, stronger effect = lower value",0.558 (active)
same,normalized growth,"S. cerevisiae deletion strains, locus YNL153C, strain GIM3, stronger effect = lower value",0.492 (active)
same,normalized growth,"S. cerevisiae deletion strains, locus YNL183C, strain NPR1, stronger effect = lower value",0.922
same,normalized growth,"S. cerevisiae deletion strains, locus YNL209W, strain ssb2, stronger effect = lower value",0.444 (active)
same,normalized growth,"S. cerevisiae deletion strains, locus YNL233W, strain BNI4, stronger effect = lower value",0.594 (active)
same,normalized growth,"S. cerevisiae deletion strains, locus YNL248C, strain rpa49, stronger effect = lower value",0.912
same,normalized growth,"S. cerevisiae deletion strains, locus YNL250W, strain rad50, stronger effect = lower value",0.947
same,normalized growth,"S. cerevisiae deletion strains, locus YNL271C, strain bni1, stronger effect = lower value",0.885 (active)
same,normalized growth,"S. cerevisiae deletion strains, locus YNL298W, strain CLA4, stronger effect = lower value",0.907 (active)
same,normalized growth,"S. cerevisiae deletion strains, locus YNL307C, strain MCK1, stronger effect = lower value",0.787 (active)
same,normalized growth,"S. cerevisiae deletion strains, locus YNL322C, strain KRE1 (second series), stronger effect = lower value",0.685 (active)
same,normalized growth,"S. cerevisiae deletion strains, locus YNR049C, strain mso1, stronger effect = lower value",0.896 (active)
same,normalized growth,"S. cerevisiae deletion strains, locus YNR052C, strain pop2, stronger effect = lower value",0.365 (active)
same,normalized growth,"S. cerevisiae deletion strains, locus YOL012C, strain htz1",0.268
same,normalized growth,"S. cerevisiae deletion strains, locus YOL147C, strain pex11, stronger effect = lower value",0.658 (active)
same,normalized growth,"S. cerevisiae deletion strains, locus YOR001W, strain rrp6, stronger effect = lower value",0.735 (active)
same,normalized growth,"S. cerevisiae deletion strains, locus YOR061W, strain CKA2, stronger effect = lower value",0.618 (active)
same,normalized growth,"S. cerevisiae deletion strains, locus YOR069W, strain VPS5, stronger effect = lower value",0.69 (active)
same,normalized growth,"S. cerevisiae deletion strains, locus YOR070C, strain gyp1, stronger effect = lower value",0.593 (active)
same,normalized growth,"S. cerevisiae deletion strains, locus YOR080W, strain dia2, stronger effect = lower value",0.638 (active)
same,normalized growth,"S. cerevisiae deletion strains, locus YOR083W, strain WHI5, stronger effect = lower value",0.717 (active)
same,normalized growth,"S. cerevisiae deletion strains, locus YOR106W, strain vam3, stronger effect = lower value",0.507 (active)
same,normalized growth,"S. cerevisiae deletion strains, locus YOR136W, strain idh2, stronger effect = lower value",0.796 (active)
same,normalized growth,"S. cerevisiae deletion strains, locus YOR144C, strain elg1, stronger effect = lower value",0.68 (active)
same,normalized growth,"S. cerevisiae deletion strains, locus YOR184W, strain ser1, stronger effect = lower value",0.538 (active)
same,normalized growth,"S. cerevisiae deletion strains, locus YOR231W, strain MKK1, stronger effect = lower value",0.972
same,normalized growth,"S. cerevisiae deletion strains, locus YOR265W, strain rbl2, stronger effect = lower value",0.771 (active)
same,normalized growth,"S. cerevisiae deletion strains, locus YOR270C, strain vph1, stronger effect = lower value",0.467 (active)
same,normalized growth,"S. cerevisiae deletion strains, locus YOR290C, strain snf2, stronger effect = lower value",0.167 (active)
same,normalized growth,"S. cerevisiae deletion strains, locus YOR316C, strain cot1, stronger effect = lower value",0.852 (active)
same,normalized growth,"S. cerevisiae deletion strains, locus YPL051W, strain arl3, stronger effect = lower value",0.627 (active)
same,normalized growth,"S. cerevisiae deletion strains, locus YPL055C, strain LGE1, stronger effect = lower value",0.624 (active)
same,normalized growth,"S. cerevisiae deletion strains, locus YPL078C, strain atp4, stronger effect = lower value",0.767 (active)
same,normalized growth,"S. cerevisiae deletion strains, locus YPL106C, strain sse1, stronger effect = lower value",0.809 (active)
same,normalized growth,"S. cerevisiae deletion strains, locus YPL240C, strain hsp82, stronger effect = lower value",0.864 (active)
same,normalized growth,"S. cerevisiae deletion strains, locus YPL241C, strain CIN2, stronger effect = lower value",0.816 (active)
same,normalized growth,"S. cerevisiae deletion strains, locus YPL256C, strain CLN2, stronger effect = lower value",1.01
same,normalized growth,"S. cerevisiae deletion strains, locus YPR119W, strain clb2, stronger effect = lower value",0.947
same,normalized growth,"S. cerevisiae deletion strains, locus YPR141C, strain kar3, stronger effect = lower value",0.987
same,normalized growth,"S. cerevisiae deletion strains, locus YPR163C, strain tif3, stronger effect = lower value",0.876 (active)
same,normalized growth,"S. cerevisiae deletion strains, locus YPR167C, strain met16, stronger effect = lower value",0.725 (active)
same,normalized growth,"S. cerevisiae deletion strains, strain wtn01, stronger effect = lower value",0.511 (active)
same,normalized growth,"S. cerevisiae strains, strain wild type, stronger effect = lower value",0.605 (active)
